Reference: PubChem BioAssay (Tox21)
Where “and” joins values, the source holds several entries; their conditions need not be identical. Equal entries are not always repeated. Records with an inconclusive call do not appear. Entries that show only a call come without a potency. The source holds several records for some structures; these can differ, active in one and inactive in another. Calls of active or inactive are those of the source. Unless noted, calls come from the whole dose curve.

Columns and labels:
[1] = qHTS assay to identify small molecule antagonists of the sonic hedgehog signaling (Shh) pathway (AID 1259369); note: nearly all actives have a fitted effect of over 45% in size; note: potency is the fitted concentration of half-maximal effect
In short: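 Read-out is luminescence from a firefly luciferase gene controlled by the Gli1 response element, in 3T3Gli1-Luc cells pre-incubated 4hr then exposed to compounds and conditioned medium for 24hr.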

[2] = target: Estrogen receptor beta (Homo sapiens) (UniProt Q92731); assay: qHTS assay to identify small molecule agonists of the estrogen receptor beta (ER-beta) signaling pathway (AID 1259377; active = well fitted activation curve with a large enough effect in the signal ratio in the repeat runs, not every such curve was filed as active; the % refers to the signal ratio)
Chain of Estrogen receptor beta (Homo sapiens) (Q92731 whole entry, looked up): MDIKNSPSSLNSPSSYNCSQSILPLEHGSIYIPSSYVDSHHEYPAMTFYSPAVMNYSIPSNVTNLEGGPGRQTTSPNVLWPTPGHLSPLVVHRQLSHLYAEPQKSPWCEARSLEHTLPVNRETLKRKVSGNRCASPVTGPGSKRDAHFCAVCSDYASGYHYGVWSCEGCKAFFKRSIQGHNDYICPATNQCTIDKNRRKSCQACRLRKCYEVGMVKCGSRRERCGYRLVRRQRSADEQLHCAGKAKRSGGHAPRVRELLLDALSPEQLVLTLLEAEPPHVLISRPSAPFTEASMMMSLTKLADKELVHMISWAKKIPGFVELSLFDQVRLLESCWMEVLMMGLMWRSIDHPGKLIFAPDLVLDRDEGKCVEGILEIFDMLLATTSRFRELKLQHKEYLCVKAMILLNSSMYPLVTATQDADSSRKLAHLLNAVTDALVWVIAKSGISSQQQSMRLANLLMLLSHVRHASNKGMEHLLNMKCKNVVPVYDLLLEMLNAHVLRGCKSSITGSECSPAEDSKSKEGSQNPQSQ
In short: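 Reporter cells (HEK293T, ER-beta-UAS-bla) receive compounds or DMSO after a 6 hr pre-incubation. They then incubate 16 hr at 37C/5% CO2, and fluorescence from LiveBLAzer B/G substrate is measured after 2 hours at room temperature.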

[3] = target: Estrogen receptor beta (Homo sapiens) (UniProt Q92731); assay: qHTS assay to identify small molecule antagonists of the estrogen receptor beta (ER-beta) signaling pathway (AID 1259378; active = well fitted inhibition curve with a large enough effect in the signal ratio in the repeat runs, not every such curve was filed as active; the % refers to the signal ratio; note: potency is the fitted concentration of half-maximal effect)
In short: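 Antagonist mode: compounds added to beta-lactamase reporter HEK293T ER-beta-UAS cells stimulated with E2 (1nM final), 16 hr at 37C. LiveBLAzer B/G FRET substrate, 2 hours room temperature, fluorescence read-out.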

[4] = qHTS assay to identify small molecule agonists of the androgen receptor (AR) signaling pathway in the presence of an antagonist - cell viability counter screen (AID 1259379; active = well fitted curve in the direction sought with a large enough effect in the repeat runs; an effect the other way counts as inactive or inconclusive; note: nearly all actives have a fitted effect of over 25% in size; note: potency is the fitted concentration of half-maximal effect)
In short: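 Each compound was tested at 15 concentrations on MDA-kb2 cells in the presence of 3.0uM nilutamide. Viability was measured by CellTiter-Fluor fluorescence after a 16 hr incubation at 37C in a CO2-free atmosphere.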

[5] = qHTS assay to identify small molecule agonists of the estrogen receptor beta (ER-beta) signaling pathway - cell viability counter screen (AID 1259380; active = well fitted curve in the direction sought with a large enough effect in the repeat runs; an effect the other way counts as inactive or inconclusive; note: nearly all actives have a fitted effect of over 30% in size; note: potency is the fitted concentration of half-maximal effect)
In short: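 Compounds dissolved in DMSO were pin-transferred onto ER-beta-UAS-bla HEK293T cells that had settled 6 hr, and exposure ran 16 hr at 37C. Following the reporter read, CellTiter-Glo luminescence after 30 min at room temperature indicated cytotoxicity.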

[6] = qHTS assay to identify small molecule antagonists of the estrogen receptor beta (ER-beta) signaling pathway - cell viability counter screen (AID 1259382; active = well fitted curve in the direction sought with a large enough effect in the repeat runs; an effect the other way counts as inactive or inconclusive; note: nearly all actives have a fitted effect of over 55% in size; note: potency is the fitted concentration of half-maximal effect)
In short: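 CellTiter-Glo ATP luminescence measured after the LiveBLAzer read in the same wells; ER-beta-UAS-bla HEK293T cells, 16 hr compound treatment with 1nM 17-beta-estradiol agonist at 37C, 5% CO2.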

[7] = target: Estrogen receptor (Homo sapiens) (UniProt P03372); assay: qHTS assay to identify small molecule agonists of the estrogen receptor alpha (ER-alpha) signaling pathway in the presence of an antagonist (AID 1259383); note: top concentration of the series differs between compounds; nearly all actives have a fitted effect of over 15% in size
Chain of Estrogen receptor (Homo sapiens) (P03372 whole entry, looked up): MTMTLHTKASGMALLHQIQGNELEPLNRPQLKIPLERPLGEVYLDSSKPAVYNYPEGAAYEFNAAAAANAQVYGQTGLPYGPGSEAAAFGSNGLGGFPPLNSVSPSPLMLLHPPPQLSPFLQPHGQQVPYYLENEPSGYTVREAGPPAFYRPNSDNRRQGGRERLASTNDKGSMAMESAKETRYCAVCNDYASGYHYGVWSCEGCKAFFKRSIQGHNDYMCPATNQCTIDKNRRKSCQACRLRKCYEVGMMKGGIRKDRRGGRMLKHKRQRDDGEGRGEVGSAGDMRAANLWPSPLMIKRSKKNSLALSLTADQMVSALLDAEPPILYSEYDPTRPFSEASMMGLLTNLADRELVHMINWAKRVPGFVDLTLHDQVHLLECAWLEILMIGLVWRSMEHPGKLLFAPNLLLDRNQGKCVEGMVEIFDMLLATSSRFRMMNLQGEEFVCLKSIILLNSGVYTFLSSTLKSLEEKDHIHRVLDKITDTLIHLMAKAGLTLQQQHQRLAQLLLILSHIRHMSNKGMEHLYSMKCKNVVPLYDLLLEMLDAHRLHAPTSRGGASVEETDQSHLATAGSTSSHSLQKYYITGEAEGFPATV
In short: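 Luminescent ERE-luciferase reporter, VM7Luc4E2 cells (endogenous ER-alpha); 10.0nM ICI-182,780 final; 15-point compound titration; 22hr at 37C; ONE-Glo, 30min RT.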

[8] = qHTS assay to identify small molecule agonists or antagonists of the thyroid stimulating hormone receptor (TSHR) signaling pathway - wild type cell line counter screen (AID 1259384)
In short: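 Counter screen in untransfected Hek293: compounds (15-point titration, triplicate) plus phosphodiesterase inhibitor Ro20-1724 added after 18 h plating; 30 min RT. Intracellular cAMP via competitive d2/cryptate immunoassay, 1 h incubation.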

[9] = target: Thyrotropin receptor (Homo sapiens) (UniProt P16473); assay: qHTS assay to identify small molecule antagonists of the thyroid stimulating hormone receptor (TSHR) signaling pathway (AID 1259385); note: nearly all actives have a fitted effect of over 20% in size
Chain of Thyrotropin receptor (Homo sapiens) (P16473 whole entry, looked up): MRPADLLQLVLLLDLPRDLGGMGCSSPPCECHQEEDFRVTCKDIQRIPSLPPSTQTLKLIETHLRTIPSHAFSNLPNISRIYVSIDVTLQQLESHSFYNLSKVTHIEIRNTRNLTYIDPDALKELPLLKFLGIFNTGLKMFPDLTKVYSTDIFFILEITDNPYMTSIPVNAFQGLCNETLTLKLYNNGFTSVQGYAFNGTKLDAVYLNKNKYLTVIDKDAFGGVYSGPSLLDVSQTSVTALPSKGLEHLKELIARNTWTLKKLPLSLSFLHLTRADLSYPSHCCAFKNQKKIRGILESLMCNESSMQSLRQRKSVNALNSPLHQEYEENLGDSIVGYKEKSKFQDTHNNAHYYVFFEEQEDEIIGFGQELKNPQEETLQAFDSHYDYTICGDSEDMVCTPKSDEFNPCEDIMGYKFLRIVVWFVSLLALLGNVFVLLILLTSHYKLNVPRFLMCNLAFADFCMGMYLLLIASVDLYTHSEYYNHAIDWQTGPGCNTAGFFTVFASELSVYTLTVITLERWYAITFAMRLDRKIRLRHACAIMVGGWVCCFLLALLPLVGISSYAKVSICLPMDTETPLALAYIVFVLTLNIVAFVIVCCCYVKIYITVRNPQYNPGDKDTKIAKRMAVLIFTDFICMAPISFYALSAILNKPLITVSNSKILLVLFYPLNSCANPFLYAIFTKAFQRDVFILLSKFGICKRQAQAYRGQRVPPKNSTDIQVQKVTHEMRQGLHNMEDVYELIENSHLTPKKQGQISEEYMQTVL
In short: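 Antagonist mode: compound-treated TSHR-expressing HEK293 cells were stimulated with 1.5 ng/mL TSH (final) in presence of Ro20-1724 for 30 min at RT. HTRF cAMP detection after 1 h; each compound tested at 15 concentrations, triplicate.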

[10] = target: Androgen receptor (Homo sapiens) (UniProt P10275); assay: qHTS assay to identify small molecule agonists of the androgen receptor (AR) signaling pathway in the presence of an antagonist (AID 1259381); note: nearly all actives have a fitted effect of over 15% in size
Chain of Androgen receptor (Homo sapiens) (P10275 whole entry, looked up): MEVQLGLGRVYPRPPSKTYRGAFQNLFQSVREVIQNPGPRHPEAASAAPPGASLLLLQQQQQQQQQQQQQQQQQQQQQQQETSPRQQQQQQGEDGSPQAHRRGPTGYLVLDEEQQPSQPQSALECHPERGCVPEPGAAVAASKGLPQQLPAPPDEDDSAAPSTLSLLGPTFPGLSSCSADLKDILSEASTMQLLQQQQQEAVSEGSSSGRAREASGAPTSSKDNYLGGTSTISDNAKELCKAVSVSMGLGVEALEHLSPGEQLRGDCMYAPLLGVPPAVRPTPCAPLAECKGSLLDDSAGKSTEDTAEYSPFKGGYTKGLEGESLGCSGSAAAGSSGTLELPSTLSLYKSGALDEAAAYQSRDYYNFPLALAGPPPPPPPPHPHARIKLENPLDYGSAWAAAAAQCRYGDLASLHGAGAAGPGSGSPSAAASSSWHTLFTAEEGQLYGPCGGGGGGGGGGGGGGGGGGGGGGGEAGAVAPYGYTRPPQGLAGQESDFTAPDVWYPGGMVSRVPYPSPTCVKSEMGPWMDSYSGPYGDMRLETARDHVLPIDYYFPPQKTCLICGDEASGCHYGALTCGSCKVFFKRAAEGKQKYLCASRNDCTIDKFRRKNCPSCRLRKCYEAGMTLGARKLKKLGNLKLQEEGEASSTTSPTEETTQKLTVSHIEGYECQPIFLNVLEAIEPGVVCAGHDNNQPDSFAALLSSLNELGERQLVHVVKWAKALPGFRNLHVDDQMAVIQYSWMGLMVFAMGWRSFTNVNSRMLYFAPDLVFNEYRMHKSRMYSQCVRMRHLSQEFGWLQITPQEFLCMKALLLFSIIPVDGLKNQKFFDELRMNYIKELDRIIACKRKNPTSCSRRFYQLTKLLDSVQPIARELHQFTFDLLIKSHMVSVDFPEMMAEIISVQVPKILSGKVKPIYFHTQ
In short: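 Plated MDA-kb2 cells (3,000/well) were pre-incubated 5hr, given nilutamide (3.0uM final) or buffer, then dosed with compounds in DMSO at 15 concentrations. Luciferase activity was quantified by luminescence after 16hr at 37C.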

| SMILES | Potency [1] | Potency [2] | Potency [3] | Potency [4] | Potency [5] | Potency [6] | Potency [7] | Potency [8] | Potency [9] | Potency [10] |
| --- | --- | --- | --- | --- | --- | --- | --- | --- | --- | --- |
| O=C(Cl)c1ccccc1F | inactive | inactive | inactive | inactive | inactive | inactive | inactive | inactive | inactive | – |
| CC1CN1 (configuration not stated) | inactive | inactive | inactive | inactive | inactive | inactive | inactive | inactive | inactive | – |
| CCC1COC(Cn2cncn2)(c2ccc(Cl)cc2Cl)O1 (configuration not stated) | 54.5 µM (active) | inactive | inactive | inactive | inactive | inactive | inactive | inactive | inactive | – |
| O=NN(CCO)CCO | inactive | inactive | inactive | inactive | inactive | inactive | inactive | – | inactive | inactive |
| [O-][Cl+3]([O-])([O-])O | inactive | inactive | inactive | inactive | inactive | inactive | – | – | – | – |
| CC(C)c1c(CN(C)C(C)Cc2ccccc2)n(C)n(-c2ccccc2)c1=O (configuration not stated) | inactive | inactive | 21.1 µM (active) | inactive | 6.68 µM (active) | inactive | – | – | – | – |
| CNC(=O)/C=C(\C)OP(=O)(OC)OC | inactive | inactive | inactive | inactive | inactive | inactive | inactive | inactive | inactive | – |
| CCC(C)Nc1c([N+](=O)[O-])cc(C(C)(C)C)cc1[N+](=O)[O-] (configuration not stated) | inactive | inactive | inactive | inactive | inactive | inactive | – | – | – | – |
| CN1[C@@H]2CC[C@H]1CC(O)C2 (some centres not stated) | inactive | inactive | inactive | inactive | inactive | inactive | – | – | – | – |
| C#CCO | inactive | inactive | inactive | inactive | inactive | inactive | inactive | – | – | – |
| COc1ccc(Cc2nccc3cc(OC)c(OC)cc23)cc1OC | 1.88 µM (active) | inactive | inactive | 18.8 µM (active) | inactive | inactive | – | inactive | inactive | inactive |
| Brc1cccc(-c2ccccc2)c1 | inactive | inactive | inactive | inactive | inactive | inactive | inactive | – | – | – |
| CCOC(=O)Cc1ccccc1 | inactive | inactive | inactive | inactive | inactive | inactive | inactive | inactive | inactive | inactive |
| Cc1cnc2c(C(=O)O)c(Cl)ccc2c1 | inactive | inactive | inactive | inactive | inactive | inactive | inactive | – | – | – |
| CC(C)N(C(=O)CCl)c1ccccc1 | 12.2 µM (active) and 9.69 µM (active) | inactive | 9.69 µM (active) | 54.5 µM (active) | 54.5 µM (active) and 27.3 µM (active) | – | inactive | inactive | inactive | inactive |
| O=[N+]([O-])c1ccccc1-c1ccccc1 | inactive | inactive | inactive | inactive | inactive | inactive | inactive | inactive | – | – |
| CC(C)C(Nc1ccc(C(F)(F)F)cc1Cl)C(=O)OC(C#N)c1cccc(Oc2ccccc2)c1 (configuration not stated) | 43.6 µM (active) | inactive | inactive | inactive | inactive | inactive | inactive | – | – | – |
| O=C(O)CCCCCCNC1c2ccccc2CCc2ccccc21 | inactive | inactive | inactive | inactive | inactive | inactive | inactive | inactive | inactive | – |
| COc1ccc2c(c1OC)C(=O)O[C@@H]2[C@H]1c2cc3c(cc2CCN1C)OCO3 | inactive | inactive | inactive | inactive | inactive | inactive | – | inactive | inactive | inactive |
| c1ccc2nc(N3CCNCC3)ccc2c1 | inactive | inactive | inactive | inactive | 23.7 µM (active) | inactive | inactive | – | – | – |
| O=C(NC(=O)c1ccccc1Cl)Nc1ccc(OC(F)(F)F)cc1 | inactive | inactive | inactive | inactive | inactive | inactive | – | inactive | inactive | inactive |
| CC(C)=CC1C(C(=O)OC(C#N)c2cccc(Oc3ccccc3)c2)C1(C)C (configuration not stated) | inactive | inactive | inactive | inactive | inactive | inactive | – | inactive | inactive | inactive |
| CCCCCCCCCCCCCCn1cc[n+](C)c1 | 122 nM (active) and 42.8 nM (active) | inactive | inactive | 7.71 µM (active) and 1.7 µM (active) | 30.7 µM (active) and 60.4 µM (active) | 34.4 µM (active) and 34 µM (active) and inactive | inactive | inactive | – | – |
| CCCCc1ccccc1 | inactive | inactive | inactive | inactive | inactive | inactive | inactive | inactive | inactive | – |
| COc1cnc(OC)n2nc(NS(=O)(=O)c3c(OCC(F)F)cccc3C(F)(F)F)nc12 | inactive | inactive | inactive | inactive | inactive | inactive | inactive | inactive | inactive | – |
